Measured values as given in PubChem BioAssay AID463173 (ICCB-Longwood Screening Facility, Harvard Medical School, 2010).
In all, about 52,000 compounds went through this assay and about 4,300 (8.3%) were called active. No stated cut-off is given here; in the data, active means survival mostly below about 52% (no sharp cut-off); inactive means mostly above about 56%. The entries come from a sample that favours actives as a whole.

What follows are compounds tested on DeltatarO mutant (assay: S. aureus survival, RN4220 and DeltatarO strains – OD600, teichoic acid synthesis inhibitors, primary screen (AID 463173)). Conditions: S. aureus RN4220 wild type/DeltatarO growth, OD600, 18 h, active compounds read low, screened at 18.75 µg/mL (by protocol).
With CCOC(=O)c1c(NC(=O)c2cc(CC)on2)sc(C(C)=O)c1C the survival was 52% (inactive).
In the case of COc1ccc(C)cc1NC(c1nnc(-c2ccccc2)o1)c1ccc(F)cc1Cl (stereo unspecified), the survival is reported as -3% (active).
In the case of CCCN(CCC)CCCNC(=O)Cn1ncc2c3ccccc3n(Cc3ccccc3F)c2c1=O, the survival is reported as 129% (inactive).
With O=C(NCCSc1c[nH]c2ccccc12)c1ccc(Cl)cc1 the survival was 47% (active).
For Cc1ccc(N(CC(=O)NC(C)c2ccccc2)S(=O)(=O)c2c(C)noc2C)cc1 (stereo unspecified), the survival was 74% (inactive).
With Cc1cccc(CN2CCC(CNC(=O)Cn3ncc4c([nH]c5ccc(C)cc54)c3=O)CC2)c1 the survival was 120% (inactive).
COCCNC(=O)C1CC(=O)N(c2ccc(C)cc2)C1 (stereo unspecified) was tested, and the survival was 82% (inactive).
For CC(=O)Nc1ccc(NC(=O)C(Cc2ccccc2)N2Cc3ccccc3C2=O)cc1 (stereo unspecified), the survival was 82% (inactive).
In the case of CCCCn1c(=O)nc2n(-c3ccc(F)cc3)c3ccccc3cc-2c1=O, the survival is reported as 41% (active).
For Cc1cccc(Nc2nc3nonc3nc2N/N=C\c2cccs2)c1C, the survival was 69% (inactive).
For Cc1cc(C)c(S(=O)(=O)N2CCC(n3c(C(F)(F)F)nc4cccnc43)CC2)c(C)c1, the survival was 79% (inactive).
For COc1cccc(C(=O)Nc2c(C(=O)Nc3ccc(F)cc3)oc3ccccc23)c1OC, the survival was 60% (inactive).
C=CCNC(=O)Cc1c(O)c2ccccc2[nH]c1=O was tested, and the survival was 101% (inactive).
For CCOC(=O)C1CCN(C(=O)Cn2nc(CC)n3c(cc4sccc43)c2=O)CC1, the survival was 134% (inactive).
In the case of CCN(C(=O)c1cc2c(s1)-c1c(C)cccc1OC2)c1ccccc1F, the survival is reported as 97% (inactive).
For CCOC(=O)c1ccc2c(c1)N(CC#N)C(=O)C(C)(C)O2, the survival was 94% (inactive).
In the case of Cc1ccc2c(=O)cc(C(=O)Nc3c(C)cccc3C)oc2c1, the survival is reported as 44% (active).
CCOC(=O)c1c(-c2ccccc2)csc1NC(=O)c1cc(-c2cccc(OC)c2)on1 was tested, and the survival was 43% (active).
For CCn1cc(C(=O)NCCCOC)c(=O)c2cc(S(=O)(=O)N3CCCC3)ccc21, the survival was 92% (inactive).
In the case of CC(C)c1ccc(NC(=O)CCNS(=O)(=O)c2cccc3nsnc23)cc1, the survival is reported as 50% (inactive).
With Cc1ccc(C(=O)c2cn(Cc3ccccc3F)c3cc4c(cc3c2=O)OCCO4)cc1 the survival was 82% (inactive).
With CCc1ccc(-n2nc(CO)c(C(=O)NCCCc3ccccc3)n2)cc1 the survival was 95% (inactive).
In the case of COc1ccccc1N1CCN(C(=O)c2cc3c(-c4ccccc4F)nn(C)c3s2)CC1, the survival is reported as 46% (active).
In the case of Cc1ccc(OCc2ccc(-c3nc(C#N)c(NCc4ccccc4Cl)o3)o2)cc1, the survival is reported as 100% (inactive).
CCN1CCC(N(Cc2cccc(OC)c2)C(=O)Nc2ccc(C)cc2Cl)CC1 was tested, and the survival was 66% (inactive).
Cc1ccc(Cl)cc1NC(c1ccc(F)cc1)c1nnc(-c2ccccc2)o1 (stereo unspecified) was tested, and the survival was 86% (inactive).
